Assay outcomes deposited in PubChem by National Center for Advancing Translational Sciences (NCATS).
A selection: hits, their analogues and other compounds. The true share with any hit is near 6.2%.
HT1080 IDH1KD tx – kills HT-1080 cells with IDH1 knockdown | Potency, µM (titrated, usually from 46.1 µM), usual class: cytotoxic | HT-1080 IDH1 knockdown viability, ATP luminescence, 48 h | actives 2% (n = 360,000)
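Knockdown cells (IDH1KD HT-1080) received compounds 2 h after plating at 750 cells/well and were kept 48 h at 37 °C in 5% FBS RPMI. A CellTiter-Glo luminescence read gave % activity for curve fitting.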
HT1080NT lethal – kills 2HG-producing HT-1080-NT fibrosarcoma cells. HT-1080-NT fibrosarcoma viability, CellTiter-Glo ATP luminescence, 48 h. Potency, µM (highest dose often 46.1 µM), hits mostly cytotoxic. actives 1.6% (n = 360,000);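 also: NT is the 2HG producing partner of a matched IDH1 knockdown line; nearly all actives have a fitted effect of over 55% in size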
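HT-1080-NT fibrosarcoma cells (2HG-overproducing), 750 cells/well in RPMI with 5% FBS, dosed after 2 h and incubated 48 h at 37C. CellTiter-Glo luminescence normalized to DMSO and no-cell wells; concentration-response curves fitted and classed.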
S2 tox – viability counter-screen for ATXN expression inhibitors; Potency, µM (series often up to 56.7 µM), usual class: cytotoxic; actives 0.49% (n = 400,000); S2 cells (HEK-293 line with an ATXN2-luciferase reporter) viability, CellTiter-Fluor protease fluorescence, 24 h; also: nearly all actives have a fitted effect of over 40% in size
KB-3-1 cytotox – kills parental KB-3-1 adenocarcinoma cells; KB-3-1 viability, CellTiter-Glo ATP luminescence, 72 h; Potency, µM (titrated, usually from 46.1 µM), hits mostly cytotoxic; actives 1.4% (n = 400,000); AID 1347075; also: nearly all actives have a fitted effect of over 60% in size
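Screening of KB-3-1 cells (DMEM, 10% FBS, phenol-red free) ran from lowest to highest compound concentration; after 72 h at 37 °C viability was read luminescently and curves fitted.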
KB-V1 MDR tox – KB-V1 MDR subline cytotoxicity; Potency, µM (highest dose often 46.1 µM), hits mostly cytotoxic; KB-V1 MDR cells viability, CellTiter-Glo, 72 h; actives 3.4% (n = 400,000); also: nearly all actives have a fitted effect of over 60% in size
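Compound-treated KB-V1 multidrug-resistant cells, 72 h, 37 degrees C; viability by CellTiter-Glo. Fitted qHTS curves give the values.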
ATXN2 expr inh – ATXN2 expression inhibition | AID 1745845 | HEK-293 ATXN2-luciferase reporter, luminescence, 24 h | Potency, µM (titrated, usually from 57 µM), usual class: inhibitors | actives 0.72% (n = 360,000); also: nearly all actives have a fitted effect of over 55% in size
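ATXN2-luciferase reporter cells (luciferase flanked by upstream and downstream ATXN2 gene portions) were treated 24 h at 37 °C with compounds at up to 57 uM. SteadyGlo luminescence gave expression; GF-AFC fluorescence gave viability.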
Numbers stand for hits. Calls follow the shape of the dose curve; as a rule, active = well fitted curve in the direction sought with a large enough effect; inconclusive = small, poorly fitted or top-dose-only effect, or another doubt; inactive = no such curve, though single readings can be large; an effect the other way counts as inactive or inconclusive.

What do the screens show for `Cc1ccc(Cl)cc1N1CCN(C(=O)c2cn(CC(C)C)c(=O)c3c2c2ccccc2n3C)CC1`?
S2 tox: inconclusive; KB-3-1 cytotox: inactive; KB-V1 MDR tox: inactive; ATXN2 expr inh: inconclusive

What do the screens show for `CC(C)c1ccc(N2C(=O)NC(=O)/C(=C\c3cnc(-c4ccccc4)nc3)C2=O)cc1`?
HT1080 IDH1KD tx: inactive; HT1080NT lethal: inactive; S2 tox: inactive; KB-3-1 cytotox: inactive; KB-V1 MDR tox: inconclusive; ATXN2 expr inh: inactive

What do the screens show for `COc1ccc(-n2cc(-c3ccccc3)c3c(N4CCN(CCO)CC4)ncnc32)cc1`?
HT1080 IDH1KD tx: inconclusive; HT1080NT lethal: 16µM; S2 tox: inconclusive; KB-3-1 cytotox: inactive; KB-V1 MDR tox: inactive; ATXN2 expr inh: inconclusive

What do the screens show for `CC(C)=CC1C(C(=O)OCc2cccc(Oc3ccccc3)c2)C1(C)C` (stereo not given)?
S2 tox: inactive; ATXN2 expr inh: inactive

Results for C=CCC1=C(C)C(OC(=O)C2C(C=C(C)C)C2(C)C)CC1=O (stereo not given) ?
S2 tox: 40µM; ATXN2 expr inh: inconclusive

What do the screens show for `C[C@]12CC[C@H](O)CC1=CCC1C2CC[C@@]2(C)C1C[C@@H](O)[C@@H]2O` (stereo not given in full)?
HT1080 IDH1KD tx: inactive; HT1080NT lethal: inactive; S2 tox: inactive; KB-3-1 cytotox: inactive; KB-V1 MDR tox: inactive; ATXN2 expr inh: inactive

How did Cc1cc(=O)oc2c1c(C)nn2-c1nn[nH]n1 do in these assays?
HT1080 IDH1KD tx: inactive; HT1080NT lethal: inactive; S2 tox: inconclusive; KB-3-1 cytotox: inactive; KB-V1 MDR tox: inactive; ATXN2 expr inh: inactive

Results for CN1C(=O)C(=Cc2ccccc2OCc2ccccc2Cl)C(=O)N(C)C1=O ?
HT1080 IDH1KD tx: 16µM; HT1080NT lethal: 16µM; S2 tox: inactive; KB-3-1 cytotox: inconclusive; KB-V1 MDR tox: inactive; ATXN2 expr inh: inconclusive

How did C[C@H](N)C(=O)c1ccccc1 do in these assays?
S2 tox: inactive; ATXN2 expr inh: inactive

Results for CCOC(C(=O)OCCN(C)C)(c1ccccc1)c1ccccc1 ?
S2 tox: inactive; ATXN2 expr inh: inactive

Results for O=C1NC[C@H](CCCCN2C[C@H](Cc3ccccc3)N(CCc3ccccc3)C(=O)C2=O)N(CC2CCCCC2)C1=O ?
HT1080 IDH1KD tx: inconclusive; HT1080NT lethal: inactive; S2 tox: inactive; KB-3-1 cytotox: inactive; KB-V1 MDR tox: inactive; ATXN2 expr inh: inactive

Results for CCOC(=O)[C@]12Cc3cc(C)ccc3[C@H]1N(C1CCCCC1)C(=O)c1cc(OC)ccc12 ?
HT1080 IDH1KD tx: 3.3µM; HT1080NT lethal: 2.9µM; S2 tox: 4.5µM; KB-3-1 cytotox: 3.3µM; KB-V1 MDR tox: 4.1µM; ATXN2 expr inh: 5µM

How did COc1ccc(OC)c(NC(=O)Cn2cc(C(=O)c3ccccc3F)c3ccccc32)c1 do in these assays?
S2 tox: inconclusive; KB-3-1 cytotox: inconclusive; KB-V1 MDR tox: inactive; ATXN2 expr inh: inactive

Results for CCOC(=O)[C@]12Cc3cc(OC)ccc3[C@H]1N(C1CCCCC1)C(=O)c1cc(OC)ccc12 ?
HT1080 IDH1KD tx: 18µM; HT1080NT lethal: 23µM; S2 tox: 13µM; KB-3-1 cytotox: 16µM; KB-V1 MDR tox: inconclusive; ATXN2 expr inh: 20µM

What do the screens show for `COc1cccc2c1C(=O)c1c(O)c3c(c(O)c1C2=O)C[C@@](O)(C(=O)CO)CC3OC1CC(N2CCOC(OC)C2)C(O)C(C)O1` (stereo not given in full)?
S2 tox: 45µM; ATXN2 expr inh: 28µM

Results for C1CN2CCC1CC2 ?
S2 tox: inactive; ATXN2 expr inh: inactive

What do the screens show for `CCCNS(=O)(=O)c1ccc(OCC(=O)N2CCN(Cc3ccc4c(c3)OCO4)CC2)c(C)c1`?
HT1080 IDH1KD tx: inconclusive; HT1080NT lethal: 12µM; S2 tox: inactive; KB-3-1 cytotox: inactive; KB-V1 MDR tox: inactive; ATXN2 expr inh: inactive

How did CC(C)[C@H]1C(=O)O[C@H](C(C)C)C(=O)N(C)[C@@H](C(C)C)C(=O)O[C@H](C(C)C)C(=O)N(C)[C@@H](C(C)C)C(=O)O[C@H](C(C)C)C(=O)N1C do in these assays?
HT1080 IDH1KD tx: 3.3µM; HT1080NT lethal: 4.1µM; S2 tox: 10µM; KB-3-1 cytotox: 5.8µM; KB-V1 MDR tox: inconclusive; ATXN2 expr inh: 7.9µM

Results for O=C(c1ccc2nc3ccc(Cl)cc3c(=O)n2c1)N1CCC2(CC1)OCCO2 ?
HT1080 IDH1KD tx: inactive; HT1080NT lethal: inactive; S2 tox: inactive; KB-3-1 cytotox: inactive; KB-V1 MDR tox: 21µM; ATXN2 expr inh: inactive

Results for CC(=O)C1C(N2CC2)CC2C3CC=C4CC(O)CCC4(C)C3CCC21C (stereo not given) ?
HT1080 IDH1KD tx: inactive; HT1080NT lethal: inactive; S2 tox: 14µM; KB-3-1 cytotox: inconclusive; KB-V1 MDR tox: inconclusive; ATXN2 expr inh: inactive

Results for CCOC(=O)c1c(NC(=O)c2c(N)n(CCCOC)c3nc4ccccc4nc23)sc2c1CCCC2 ?
HT1080 IDH1KD tx: inactive; HT1080NT lethal: inactive; S2 tox: inactive; KB-3-1 cytotox: inactive; KB-V1 MDR tox: inactive; ATXN2 expr inh: inactive

What do the screens show for `COc1ccc(NC(=O)N2C[C@@H]3C[C@@H](C2)c2cccc(=O)n2C3)c(OC)c1`?
HT1080 IDH1KD tx: inactive; HT1080NT lethal: inactive; S2 tox: inactive; KB-3-1 cytotox: inactive; KB-V1 MDR tox: inactive; ATXN2 expr inh: inactive

Results for CC(C)[C@]12O[C@@H]1[C@@H]1O[C@]13[C@]1(O[C@H]1C[C@@H]1C4=C(CC[C@@]13C)C(=O)OC4)[C@H]2O ?
ATXN2 expr inh: 0.12µM

Results for CCOC(=O)c1c(NC(=O)C(c2ccccc2)c2ccccc2)sc2c1C1CCN2CC1 ?
HT1080 IDH1KD tx: inactive; HT1080NT lethal: inactive; S2 tox: inactive; KB-3-1 cytotox: inconclusive; KB-V1 MDR tox: 23µM; ATXN2 expr inh: inconclusive

Results for CC(C)(N)Cc1ccc(Cl)cc1 ?
S2 tox: inactive; ATXN2 expr inh: inactive

How did COc1ccc(N2CCN(Cc3nc4ccccc4[nH]3)CC2)cc1 do in these assays?
HT1080 IDH1KD tx: inactive; HT1080NT lethal: inactive; S2 tox: inactive; KB-3-1 cytotox: inactive; KB-V1 MDR tox: inactive; ATXN2 expr inh: inactive

What do the screens show for `On1ccccc1=S`?
HT1080 IDH1KD tx: 0.33µM; HT1080NT lethal: 0.041µM; S2 tox: 0.32µM; KB-3-1 cytotox: inactive; KB-V1 MDR tox: inconclusive; ATXN2 expr inh: 0.28µM

How did CCc1ccc(NC(=O)c2ccc3oc(=O)n(Cc4ccccc4)c3c2)cc1 do in these assays?
S2 tox: inconclusive; KB-3-1 cytotox: inconclusive; KB-V1 MDR tox: inactive; ATXN2 expr inh: inactive

How did COc1ccc(CN2C(=O)NC(=O)/C(=C\c3ccco3)C2=O)cc1 do in these assays?
HT1080 IDH1KD tx: inactive; HT1080NT lethal: inactive; S2 tox: inactive; KB-3-1 cytotox: inactive; KB-V1 MDR tox: inactive; ATXN2 expr inh: inactive
